# Measured values as given in PubChem BioAssay AID1159580 (chemical genetic matrix, 2015).
# “And” between values parts separate entries of the source, which are not always exact repeats. Equal values may be shown once. In all, about 5,500 compounds went through this assay and about 2,000 (36%) were called active. Roughly 18% stayed inconclusive and do not appear here. This is one part of the list. Values without a mark were called inactive. Rule as the data show it: active = normalized growth mostly below about 0.91 (no sharp cut-off); inconclusive = no clear call, values can overlap the other calls; inactive = mostly above about 0.92.
# Assay: chemical genetic growth profiling, strain panel (AID 1159580);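 also: tested at 20 µM; growth read once vehicle control cultures reached saturation at 30 °C; 1 = growth at the plate median or of vehicle wells; lower values mean less growth of the strain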
# Conditions: S. cerevisiae deletion strains, growth OD
structure (smiles),measurement,setting,value
CC(CCC(=O)O)[C@H]1CCC2C3CC[C@@H]4CC(=O)CC[C@]4(C)C3C=C[C@@]21C (stereo not given in full),normalized growth,"locus YBR021W, strain FUR4, hits give low values",0.906
same,normalized growth,"locus YBR229C, strain ROT2, hits give low values",1.03
same,normalized growth,"locus YCL029C, strain bik1, hits give low values",0.984
same,normalized growth,"locus YDL035C, strain GPR1, hits give low values",0.832 (active)
same,normalized growth,"locus YDL074C, strain BRE1, hits give low values",0.992
same,normalized growth,"locus YDL101C, strain DUN1, hits give low values",1.02
same,normalized growth,"locus YDL185W, strain tfp1, hits give low values",1.02
same,normalized growth,"locus YDL192W, strain arf1, hits give low values",1
same,normalized growth,"locus YDR101C, strain arx1, hits give low values",0.967
same,normalized growth,"locus YDR162C, strain NBP2, hits give low values",0.999
same,normalized growth,"locus YDR318W, strain mcm21, hits give low values",0.982
same,normalized growth,"locus YDR388W, hits give low values",1.01
same,normalized growth,"locus YDR502C, strain sam2, hits give low values",0.928
same,normalized growth,"locus YEL061C, strain CIN8, hits give low values",1.03
same,normalized growth,"locus YER110C, hits give low values",1.05
same,normalized growth,"locus YER155C, strain BEM2, hits give low values",1.06
same,normalized growth,"locus YER167W, strain BCK2, hits give low values",1.05
same,normalized growth,"locus YGL078C, strain dbp3, hits give low values",0.87 (active)
same,normalized growth,"locus YGL086W, strain mad1, hits give low values",0.971
same,normalized growth,"locus YGL248W, strain PDE1, hits give low values",0.963
same,normalized growth,"locus YGR078C, strain PAC10, hits give low values",1.02
same,normalized growth,"locus YGR135W, strain pre9, hits give low values",0.953
same,normalized growth,"locus YGR229C, strain SMI1, hits give low values",0.904
same,normalized growth,"locus YGR252W, strain gcn5, hits give low values",0.779
same,normalized growth,"locus YHR030C, strain SLT2, hits give low values",1.06 and 0.918
same,normalized growth,"locus YHR079C, strain IRE1 (second series), hits give low values",1.03
same,normalized growth,"locus YHR079C, strain IRE1, hits give low values",0.944
same,normalized growth,"locus YHR094C, strain hxt1, hits give low values",1.03
same,normalized growth,"locus YHR129C, strain ARP1, hits give low values",1.04
same,normalized growth,"locus YHR200W, strain rpn10, hits give low values",1.03
same,normalized growth,"locus YIL066C, strain RNR3, hits give low values",1.02
same,normalized growth,"locus YIL073C, strain SPO22, hits give low values",0.955
same,normalized growth,"locus YIL125W, strain kgd1, hits give low values",0.98
same,normalized growth,"locus YIR030C, strain dcg1, hits give low values",1.02
same,normalized growth,"locus YJL095W, strain BCK1, hits give low values",0.959 and 0.937
same,normalized growth,"locus YJL134W, strain LCB3, hits give low values",1.05
same,normalized growth,"locus YJL168C, strain set2, hits give low values",1.03
same,normalized growth,"locus YJL187C, strain SWE1 (second series), hits give low values",0.986
same,normalized growth,"locus YJR043C, strain POL32, hits give low values",0.985
same,normalized growth,"locus YJR066W, strain TOR1, hits give low values",0.893
same,normalized growth,"locus YKL009W, strain mrt4, hits give low values",0.809 (active)
same,normalized growth,"locus YKL068W, hits give low values",1.04
same,normalized growth,"locus YKL085W, strain MDH1 (second series), hits give low values",1.03
same,normalized growth,"locus YKL085W, strain MDH1, hits give low values",1.03
same,normalized growth,"locus YKL190W, strain CNB1, hits give low values",1.04
same,normalized growth,"locus YKR001C, strain vps1, hits give low values",0.955
same,normalized growth,"locus YLR039C, strain RIC1, hits give low values",0.953
same,normalized growth,"locus YLR058C, strain SHM2, hits give low values",1.01
same,normalized growth,"locus YLR102C, strain apc9, hits give low values",1.03
same,normalized growth,"locus YLR113W, strain HOG1, hits give low values",0.882
same,normalized growth,"locus YLR262C, strain YPT6, hits give low values",0.895
same,normalized growth,"locus YLR268W, strain sec22, hits give low values",0.949
same,normalized growth,"locus YLR330W, strain CHS5, hits give low values",1.04
same,normalized growth,"locus YLR342W, strain FKS1 (second series), hits give low values",0.87
same,normalized growth,"locus YLR371W, strain rom2, hits give low values",1.05
same,normalized growth,"locus YLR418C, strain cdc73, hits give low values",0.889
same,normalized growth,"locus YML016C, strain PPZ1, hits give low values",1.04
same,normalized growth,"locus YML032C, strain rad52, hits give low values",0.959
same,normalized growth,"locus YML124C, strain tub3, hits give low values",1.04
same,normalized growth,"locus YMR078C, strain ctf18, hits give low values",1.03
same,normalized growth,"locus YMR223W, strain ubp8, hits give low values",0.969
same,normalized growth,"locus YMR307W, strain GAS1, hits give low values",0.875
same,normalized growth,"locus YNL067W, strain RPL9B, hits give low values",0.971
same,normalized growth,"locus YNL153C, strain GIM3, hits give low values",0.966
same,normalized growth,"locus YNL183C, strain NPR1, hits give low values",0.883
same,normalized growth,"locus YNL233W, strain BNI4, hits give low values",1.02
same,normalized growth,"locus YNL250W, strain rad50, hits give low values",1
same,normalized growth,"locus YNL271C, strain bni1, hits give low values",0.992
same,normalized growth,"locus YNL298W, strain CLA4, hits give low values",0.926
same,normalized growth,"locus YNL307C, strain MCK1, hits give low values",1.02
same,normalized growth,"locus YNL322C, strain KRE1, hits give low values",1.04
same,normalized growth,"locus YNR052C, strain pop2, hits give low values",0.931
same,normalized growth,"locus YOL006C, strain TOP1, hits give low values",0.944
same,normalized growth,"locus YOL012C, strain htz1",1.95
same,normalized growth,"locus YOL147C, strain pex11, hits give low values",1.03
same,normalized growth,"locus YOR061W, strain CKA2, hits give low values",1.01
same,normalized growth,"locus YOR069W, strain VPS5, hits give low values",1.02
same,normalized growth,"locus YOR136W, strain idh2, hits give low values",1.03
same,normalized growth,"locus YOR144C, strain elg1, hits give low values",0.988
same,normalized growth,"locus YOR184W, strain ser1, hits give low values",0.795 (active)
same,normalized growth,"locus YOR231W, strain MKK1, hits give low values",0.913
same,normalized growth,"locus YOR316C, strain cot1, hits give low values",1.03
same,normalized growth,"locus YPL055C, strain LGE1, hits give low values",1.01
same,normalized growth,"locus YPL241C, strain CIN2, hits give low values",1.04
same,normalized growth,"locus YPL256C, strain CLN2, hits give low values",0.963
same,normalized growth,"locus YPR119W, strain clb2, hits give low values",1.05
same,normalized growth,"locus YPR141C, strain kar3, hits give low values",1.05
same,normalized growth,"locus YPR163C, strain tif3, hits give low values",1
same,normalized growth,"locus YPR167C, strain met16, hits give low values",1.01
same,normalized growth,"strain wtn01, hits give low values",0.931
